Results reported in PubChem BioAssay (Tox21).
Results filed as inconclusive are left out. Activity calls are given as the source filed them. Unless noted, calls follow the shape of the dose curve; as a rule, active = well fitted curve in the direction sought with a large enough effect in the repeat runs; inconclusive = weak or mixed curves; inactive = no such curve, though single readings can be large; an effect the other way counts as inactive or inconclusive.

Key:
[1] = qHTS assay for small molecules that induce genotoxicity in human embryonic kidney cells expressing luciferase-tagged ATAD5 (AID 651632); also: % is scaled to controls: 0 for no effect and ±100 for the full control effect; nearly all actives have a fitted effect of over 15% in size
In short: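 Increased luciferase signal from ATAD5-tagged reporter cells indicates DNA-damage-driven ATAD5 induction. HEK293T cells are treated for 16 hr at 37C before detection with Amplite.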

[2] = qHTS assay for small molecule agonists of the p53 signaling pathway - cell viability (AID 651633; calls by dose curve; also: series mostly up to about 83 µM; % is scaled to controls: 0 for no effect and ±100 for the full control effect; nearly all actives have a fitted effect of over 30% in size)
In short: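 p53RE-bla cells, seeded at 4,000 per well and rested 5 h at 37 C/5% CO2, received compounds in DMSO for 16 h at 37 C. CellTiter-Glo was then added, and luminescence was read after 30 min at room temperature to gauge cytotoxicity.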

[3] = qHTS assay for small molecules that induce genotoxicity in human embryonic kidney cells expressing luciferase-tagged ATAD5 - cell viability (AID 651634; calls by dose curve; also: nearly all actives have a fitted effect of over 25% in size; also: potency is read from the fitted curve at half-maximal effect)
In short: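 Cytotoxicity counterscreen in HEK293T cells bearing an ATAD5-luciferase reporter: live-cell protease activity measured by CellTiter-Fluor fluorescence after 15.5 hr compound exposure.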

[4] = qHTS assay for small molecule disruptors of the mitochondrial membrane potential - cell viability (AID 720634; calls by dose curve; also: nearly all actives have a fitted effect of over 20% in size; also: potency is read from the fitted curve at half-maximal effect)
In short: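 After overnight attachment at 37 C, HepG2 cells received compound or DMSO vehicle for 1 hr. Viability is then taken from ATP-driven luminescence following a 30 min room-temperature CellTiter-Glo step.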

[5] = qHTS assay for small molecule disruptors of the mitochondrial membrane potential (AID 720635); also: % is scaled to controls: 0 for no effect and ±100 for the full control effect
In short: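 HepG2 cells (2,000/well) attached overnight at 37C, then took compound for 1 hr at 37C, 5% CO2. Mito-MPS dye was added for 30 min; fluorescence was read at 490/535 nm (monomers) and 540/590 nm (aggregates).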

[6] = qHTS assay to test for compound auto fluorescence at 590 nm (red) in HepG2 cells (AID 720674); also: % is scaled to controls: 0 for no effect and ±100 for the full control effect
In short: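 Intrinsic compound fluorescence in the red window (Ex/Em 540/590 nm) is measured in attached HepG2 cells exposed for 1 hr, DMSO vehicle as baseline, benchmarked to Rose Bengal sodium.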

[7] = qHTS assay to test for compound auto fluorescence at 535 nm (green) in HepG2 cells (AID 720675); also: % is scaled to controls: 0 for no effect and ±100 for the full control effect
[8] = qHTS assay to test for compound auto fluorescence at 460 nm (blue) in HEK293 cells (AID 720678); also: % is scaled to controls: 0 for no effect and ±100 for the full control effect
In short: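 Auto fluorescence in the blue band was quantified as triamterene equivalency. HEK293 cells were seeded at 2,000/well, dosed after a 4-5 hr attachment, and kept overnight at 37C before the 405/460 nm reading.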

[9] = qHTS assay to test for compound auto fluorescence at 590 nm (red) in HEK293 cells (AID 720679); also: % is scaled to controls: 0 for no effect and ±100 for the full control effect
In short: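 Autofluorescence equivalency to Rose Bengal sodium, 540/590nm, in HEK293 cells exposed overnight to 23 nL compound per well.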

[10] = qHTS assay to test for compound auto fluorescence at 535 nm (green) in HEK293 cells (AID 720680); also: % is scaled to controls: 0 for no effect and ±100 for the full control effect
[11] = qHTS assay to test for compound auto fluorescence at 460 nm (blue) in HEK293 cell free culture (AID 720681); also: % is scaled to controls: 0 for no effect and ±100 for the full control effect
In short: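 Test compounds were pinned into cell-free culture medium (DMEM with 10% FBS) and fluorescence was read directly at Ex/Em 405/460 nm. Signals were expressed as fluorescence equivalents of triamterene, with DMSO vehicle as control.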

[12] = qHTS assay to test for compound auto fluorescence at 535 nm (green) in HEK293 cell free culture (AID 720682); also: % is scaled to controls: 0 for no effect and ±100 for the full control effect
In short: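 Compounds were pin-transferred into cell-free DMEM with 10% FBS, and green fluorescence was read at excitation 485 nm and emission 535 nm. Intensities were expressed as fluorescein-equivalent values.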

[13] = qHTS assay to test for compound auto fluorescence at 590 nm (red) in HEK293 cell free culture (AID 720683); also: % is scaled to controls: 0 for no effect and ±100 for the full control effect
In short: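 Tox21 10K library compounds were pinned into cell-free DMEM with 10% FBS and fluorescence was read at excitation 540 nm. Activity is expressed as Rose Bengal sodium equivalency.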

[14] = qHTS assay to test for compound auto fluorescence at 590 nm (red) in HepG2 cell free culture (AID 720684); also: % is scaled to controls: 0 for no effect and ±100 for the full control effect
In short: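 Red fluorescence (540 nm excitation, 590 nm emission) was measured after compound transfer into cell-free MEM supplemented with 10% FBS. Values are equivalencies against Rose Bengal sodium.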

[15] = qHTS assay to test for compound auto fluorescence at 460 nm (blue) in HepG2 cell free culture (AID 720685); also: % is scaled to controls: 0 for no effect and ±100 for the full control effect
In short: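 Compound (23 nL) or DMSO pinned into cell-free MEM with 10% FBS; blue fluorescence read at 405/460 nm excitation/emission, expressed as auto-fluorescence equivalency to triamterene.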

[16] = qHTS assay to test for compound auto fluorescence at 535 nm (green) in HepG2 cell free culture (AID 720686); also: % is scaled to controls: 0 for no effect and ±100 for the full control effect
[17] = qHTS assay to test for compound auto fluorescence at 460 nm (blue) in HepG2 cells (AID 720687); also: % is scaled to controls: 0 for no effect and ±100 for the full control effect
In short: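 Cells (2,000/well in MEM with 10% FBS) attached overnight at 37 C, then were exposed to compound or DMSO for 1 hr at 37 C, 5% CO2. Fluorescence read at Ex/Em 405/460 nm, expressed as triamterene-equivalent signal.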

[18] = biological target: Glucocorticoid receptor (Homo sapiens) (UniProt P04150); experiment: qHTS assay to identify small molecule agonists of the glucocorticoid receptor (GR) signaling pathway (AID 720691; active = well fitted activation curve with a large enough effect in the signal ratio in the repeat runs, not every such curve was filed as active; the % refers to the signal ratio; also: % is scaled to controls: 0 for no effect and ±100 for the full control effect)
Sequence of Glucocorticoid receptor (Homo sapiens) (P04150 whole entry, looked up): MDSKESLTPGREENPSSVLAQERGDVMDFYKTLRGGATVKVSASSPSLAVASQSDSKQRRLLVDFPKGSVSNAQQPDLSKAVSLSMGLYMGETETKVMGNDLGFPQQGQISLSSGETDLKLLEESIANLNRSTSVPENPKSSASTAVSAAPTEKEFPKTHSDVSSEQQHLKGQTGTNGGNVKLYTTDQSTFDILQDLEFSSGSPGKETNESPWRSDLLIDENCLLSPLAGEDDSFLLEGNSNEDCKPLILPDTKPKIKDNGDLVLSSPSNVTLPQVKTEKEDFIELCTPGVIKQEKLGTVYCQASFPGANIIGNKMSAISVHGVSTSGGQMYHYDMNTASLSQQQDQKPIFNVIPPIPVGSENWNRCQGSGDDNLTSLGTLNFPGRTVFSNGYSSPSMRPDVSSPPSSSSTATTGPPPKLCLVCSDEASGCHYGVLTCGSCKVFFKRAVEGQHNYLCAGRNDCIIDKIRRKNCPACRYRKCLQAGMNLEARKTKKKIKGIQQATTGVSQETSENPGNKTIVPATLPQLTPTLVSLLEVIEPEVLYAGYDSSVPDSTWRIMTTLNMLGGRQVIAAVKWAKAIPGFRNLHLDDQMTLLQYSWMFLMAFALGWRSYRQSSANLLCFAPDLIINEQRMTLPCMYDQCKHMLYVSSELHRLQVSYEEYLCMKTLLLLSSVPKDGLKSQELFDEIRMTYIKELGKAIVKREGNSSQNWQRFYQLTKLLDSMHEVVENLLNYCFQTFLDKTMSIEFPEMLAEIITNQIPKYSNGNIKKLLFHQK
In short: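 Agonist mode in a HeLa line carrying a GRE-controlled beta-lactamase reporter. Compounds act for 18 h at 37 C before a 2 h room-temperature FRET substrate step and fluorescence reading.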

[19] = qHTS assay for small molecule agonists of the p53 signaling pathway (AID 651631; calls by dose curve; also: potency is read from the fitted curve at half-maximal effect; nearly all actives have a fitted effect of over 15% in size)
In short: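 Readout was fluorescence from the LiveBLAzer FRET substrate, applied for 2 h at room temperature after 16 h compound exposure at 37 °C. Cells were the p53RE-bla HCT-116 line, with beta-lactamase driven by p53 response elements.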

[20] = biological target: Glucocorticoid receptor (Homo sapiens) (UniProt P04150); experiment: qHTS assay to identify small molecule antagonists of the glucocorticoid receptor (GR) signaling pathway (AID 720692; active = well fitted inhibition curve with a large enough effect in the signal ratio in the repeat runs, not every such curve was filed as active; the % refers to the signal ratio; also: potency is read from the fitted curve at half-maximal effect)
In short: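 Cells plated, rested 4 h at 37 C/5% CO2; compounds in DMSO pin-transferred; dexamethasone added to 5 nM final; 18 h at 37 C; B/G FRET substrate added, 2 h room temperature; fluorescence measured.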

CCCCCCCCCCCC(=O)OCC(C)OC(=O)CCCCC(=O)O (configuration not stated)
inactive: Potency [1] | Potency [2] | Potency [3] | Potency [4] | Potency [5] | Potency [6] | Potency [7] | Potency [8] | Potency [9] | Potency [10] | Potency [11] | Potency [12] | Potency [13] | Potency [14] | Potency [15] | Potency [16] | Potency [17] | Potency [18]

COc1c(C)c2c(c(O)c1C/C=C(\C)CCC(=O)OCCN1CCOCC1)C(=O)OC2
active: Potency [19] 0.106 µM
inactive: Potency [1] | Potency [3] | Potency [4] | Potency [5] | Potency [6] | Potency [7] | Potency [8] | Potency [9] | Potency [10] | Potency [11] | Potency [12] | Potency [13] | Potency [14] | Potency [15] | Potency [17] | Potency [18]

C#C[C@]1(OC(C)=O)CC[C@H]2[C@@H]3CCC4=C/C(=N/O)CC[C@@H]4[C@H]3CC[C@@]21CC
active: Potency [19] 33.5 µM | Potency [3] 18.8 µM | Potency [4] 10.6 µM
inactive: Potency [1] | Potency [6] | Potency [7] | Potency [8] | Potency [9] | Potency [10] | Potency [11] | Potency [12] | Potency [13] | Potency [14] | Potency [15] | Potency [16] | Potency [17]

C/C=C/C=C/COC(=O)C(C)C
active: Potency [20] 34.7 µM
inactive: Potency [1] | Potency [2] | Potency [3] | Potency [4] | Potency [5] | Potency [6] | Potency [7] | Potency [8] | Potency [10] | Potency [11] | Potency [12] | Potency [13] | Potency [14] | Potency [15] | Potency [17] | Potency [18]

CC[N+](CC)(CC)CCOC(=O)C(C1CCCC1)C1CCCC1
inactive: Potency [1] | Potency [2] | Potency [3] | Potency [4] | Potency [6] | Potency [7] | Potency [8] | Potency [9] | Potency [10] | Potency [11] | Potency [12] | Potency [13] | Potency [14] | Potency [16] | Potency [17]

CCOc1ccc2ccccc2c1C(=O)N[C@@H]1C(=O)N2[C@@H]1SC(C)(C)[C@@H]2C(=O)O
inactive: Potency [1] | Potency [2] | Potency [3] | Potency [4] | fluorescence, relative to Rose Bengal [6] 0.528% [at 18.6 µM] | fluorescence, % of fluorescein control [7] -0.0692% [at 18.6 µM] | fluorescence, % of triamterene [8] 0.458% [at 18.6 µM] | fluorescence, % of fluorescent control [9] 0.326% [at 18.6 µM] | fluorescence, % of fluorescein [10] 0.0057% [at 18.6 µM] | fluorescence, % of fluorescent control [11] 0.309% [at 18.6 µM] | activity change [12] 0.0527% [at 18.6 µM, active compounds read high] | fluorescence, % of fluorescent control [13] 0.0898% [at 18.6 µM] | fluorescence, % of Rose Bengal [14] -0.0711% [at 18.6 µM] | fluorescence, % of fluorescent control [15] 0.462% [at 18.6 µM] | fluorescence, % of fluorescein control [16] 0.0405% [at 18.6 µM] | Potency [18]

Cc1c(F)c(N2CCNC(C)C2)cc2c1c(=O)c(C(=O)O)cn2C1CC1 (configuration not stated)
inactive: Potency [1] | Potency [2] | Potency [3] | Potency [4] | Potency [6] | Potency [7] | Potency [8] | Potency [9] | Potency [10] | Potency [11] | Potency [12] | Potency [13] | Potency [14] | Potency [15] | Potency [16] | Potency [17] | Potency [18] | Potency [20]
